Data: PubChem BioAssay AID893 (National Center for Advancing Translational Sciences (NCATS), 2007)
The campaign covered roughly 75,000 compounds. About 5,700 (7.6%) were called active. Entries that show only a call come without a potency. Not shown: some 7% with an inconclusive outcome. Calls follow the shape of the dose curve; as a rule, active = well fitted inhibition curve with a large enough effect; inconclusive = small, poorly fitted or top-dose-only effect; inactive = no such curve, though single readings can be large or run the other way. Only a selection was taken, and actives are over-represented in it overall.

Molecular target: 3-hydroxyacyl-CoA dehydrogenase type-2 (Homo sapiens) (UniProt Q99714)
Assay: qHTS Assay for Inhibitors of HSD17B4, hydroxysteroid (17-beta) dehydrogenase 4; also: nearly all actives have a fitted effect of over 70% in size
Conditions: recombinant HSD17B10, NADH fluorescence kinetic; series mostly up to 57.1 µM
Source text: Assay Overview: NIH Molecular Libraries Screening Centers Network [MLSCN] NIH Chemical Genomics Center [NCGC] Structural Genomics Consortium [SGC] Grant number: None HADH2: Hydroxyacyl-Coenzyme A dehydrogenase, type II, was supplied by researchers at the Structural Genomics Consortium, Oxford University lab (PI Udo Oppermann). The mitochondrial enzyme 17-hydroxysteroid dehydrogenase type 10 (HSD17-10) previously classified as type II hydroxyacyl-CoA dehydrogenase (HADH2) catalyzes the NAD+ dependent oxidation of a variety of substrates including acyl-CoAs, androgens and neurosteroids as well as bile acids(Shafqat N, Marschall HU, Filling C, et al. Biochemical Journal. 2003;376(Pt 1):49-60). […] The enzyme was produced by E.coli fermentation as His-tagged recombinant for the purpose of X-ray structure determination, and had been mass-spectrometry characterized. Inhibition of HADH2 activity was screened by utilizing beta-hydroxybutyryl coenzyme A as an electron donor and NAD+ as an electron acceptor/cofactor. An increase in the fluorescence intensity due to conversion of NAD+ to NADH was used to measure the enzyme activity.
Assay Protocol: Buffer: 100 mM Tris-HCl pH 9.0, containing 0.01 % Tween-20. Reagents/Controls: Buffer in columns 3 and 4 as negative control (no enzyme). Substrate/cofactor solution: 1 mM NAD+ and 90 uM beta-hydroxybutyryl coenzyme A (Sigma-Aldrich, St. Louis, MO) final concentrations dispensed throughout the plate. Enzyme: 20 nM HADH2 final concentration in columns 1, 2, 5-48. Column 1 is neutral (100% activity). Column 2 contained titration of apomorphine (Sigma-Aldrich, A 4393, PubChem CID 2215, top concentration 500 uM, then 1:2 dilution in duplicate) Assay Steps: Three uL of enzyme were dispensed to 1536-well Greiner black solid bottom plates. Compounds and controls (23 nL) were transferred via Kalypsys PinTool. The plates were incubated for 15 min at room temperature, and then 1 uL of substrate/cofactor solution was added to start the reaction. The plates were immediately transferred to and read every 30 seconds for 4 min on ViewLux High-throughput CCD imager (Perkin-Elmer) using 360 nm excitation and 450 nm emission fluorescence protocol. The fluorescence intensity difference between the last and the first time points was used to compute reaction progress.
Potency is read from the fitted curve at half-maximal effect.

| SMILES | Potency | activity change, negative = inhibition |
| --- | --- | --- |
| CC(=O)OC1C2CCC3C1(CC(O)[C@@]1(O)[C@@H](CC(O)C1(C)C)[C@]3(C)O)C[C@@]2(C)O (some centres undefined) | inactive | – |
| O=C(c1cc(-c2ccncc2)nc2ccccc12)N1CCC2(CC1)OCCO2 | inactive | – |
| CCNC[C@H](O)c1cccc(O)c1 | inactive | – |
| C[C@H](CCC(=O)O)[C@H]1CC[C@@H]2[C@H]3CC[C@H]4C[C@H](O)CC[C@@]4(C)[C@@H]3CC[C@@]21C | – | -3.04% [at 11.4 µM] (inactive) |
| C=CCSSCC=C | inactive | – |
| NCC[Se][Se]CCN | 0.794 µM (active) | – |
| CC(C)CC(C)Nc1ccc(Nc2ccccc2)cc1 (centres undefined) | inactive | – |
| Fc1ccc(C(OCCN2CCN(C/C=C\c3ccccc3)CC2)c2ccc(F)cc2)cc1 | inactive | – |
| ClC(Cl)=C(Cl)C(Cl)=C(Cl)Cl | inactive | – |
| CN(C)C1C(=O)C(C(N)=O)=C(O)[C@@]2(O)C(=O)C3=C(O)c4c(O)cccc4[C@@](C)(O)C3C[C@@H]12 (some centres undefined) | inactive | – |
| N[C@H](C(=O)O)c1cc(=O)[nH]o1 | inactive | – |
| N[C@H](Cc1o[nH]c(=O)c1Cl)C(=O)O | inactive | – |
| c1ccc(CCCCN2CCC(c3ccccc3)CC2)cc1 | inactive | – |
| CCN(CC)CCOC(=O)c1cc2cc(COC)ccc2o1 | 25.1 µM (active) | – |
| CCOC(=O)c1c(-c2ccccc2)oc2ccc(OC(=O)N(C)C)cc12 | 31.6 µM (active) | – |
| CN1C2CC3CC1C(O3)C2O (centres undefined) | inactive | – |
| CCC(C)C(=O)O[C@@H]1C[C@@]2(C)C(c3ccoc3)OC(=O)CC23OC2(C)O[C@@]14[C@@]1(C)C(CC(=O)OC)C5(C)CC1(O)C(O)(C5OC(=O)C1(C)OC1C)C(OC(C)=O)[C@@]34O2 (some centres undefined) | inactive | – |
| O=C(c1cc2nc(-c3ccccc3)cc(-c3ccccc3)n2n1)N1CCC2(CC1)OCCO2 | 31.6 µM (active) | – |
| CC[C@@H]1CN2CC[C@@H]1C[C@H]2[C@H](O)c1ccnc2ccc(OC)cc12 | 25.1 µM (active) | – |
| CC(C)(c1ccc(OC[C@@H]2CO2)cc1)c1ccc(OC[C@H]2CO2)cc1 | inactive | – |
| C[C@H]1CC[C@@]2(NC1)O[C@@H]1C[C@H]3[C@@H]4CC=C5C[C@@H](O)CC[C@]5(C)[C@@H]4CC[C@]3(C)[C@@H]1[C@@H]2C | inactive | – |
| CC(C)(C)C(O)(CCc1ccc(Cl)cc1)Cn1cncn1 (centres undefined) | inactive | – |
| CC1=CC(=O)C2=C(C)C[C@H](O)[C@H]3[C@H](C)C(=O)O[C@@H]3C12 (some centres undefined) | inactive | – |
| Cc1cccc2c3c(ccc12)C1=C(C(=O)C3=O)C(C)CO1 (centres undefined) | 20 µM (active) | – |
| CCCCN1C2CCC1CC(OC(c1ccc(F)cc1)c1ccc(F)cc1)C2 (centres undefined) | inactive | – |
| CCN1C[C@]2(COC)C(O)C[C@H](OC)[C@@]34C5C[C@]6(O)C(OC)C(O)[C@](OC(C)=O)(C5C6OC(=O)c5ccccc5)C(C(OC)C23)C14 (some centres undefined) | inactive | – |
| CS(=N)(=O)CC[C@H](N)P(=O)(O)O (some centres undefined) | – | -1.1% [at 11.4 µM] (inactive) |

| SMILES | Potency | activity change, negative = inhibition |
| --- | --- | --- |
| COc1cc2c(cc1OC)[C@@H]1C(=O)c3ccc(O)c(CC=C(C)C)c3OC1CO2 (some centres undefined) | inactive | – |
| CN1[C@@H]2CC[C@H]1CC(NC(=O)c1nn(C)c3ccccc13)C2 (some centres undefined) | 20 µM (active) | – |
| c1ccc(N2CC[C@@]3(CCCNC3)C2)nc1 | 31.6 µM (active) | – |
| C[C@@]12CC[C@H](O)C[C@@H]1CC[C@@H]1[C@@H]2CC[C@@]2(C)[C@@H](C3=CC(=O)OC3)[C@H](O)C[C@]12O | – | 5.61% [at 11.4 µM] (inactive) |
| CCOC(=O)c1c(N)n(Cc2ccccc2)c2nc3ccccc3nc12 | 15.8 µM (active) | – |
| COc1ccc(C2Oc3c(I)c(OC)cc(OC)c3CC2O)cc1OC (centres undefined) | inactive | – |
| COc1cc(C[C@H](C)N)c(OC)cc1I | inactive | – |
| CC(C)(C)[C@]1(O)C[C@@H]2OC(=O)C[C@@]23C(=O)O[C@@H]2OC(=O)[C@H](O)[C@]213 | inactive | – |
| NC(=O)c1ccc(OC[C@H](O)CN2CC=C(c3ccc(F)cc3)CC2)cc1 | inactive | – |
| Cc1cccc([C@H](C)c2cnc[nH]2)c1C | inactive | – |
| Clc1ccccc1 | inactive | – |
| CNC(C)[C@@H](O)c1ccccc1 (some centres undefined) | inactive | – |
| O=C1C2(Cl)C3(Cl)C4(Cl)C(Cl)(Cl)C5(Cl)C3(Cl)C1(Cl)C5(Cl)C24Cl (centres undefined) | inactive | – |
| c1csc(CN2CCCC3(CCNCC3)C2)n1 | inactive | – |
| N#CCCCl | inactive | – |
| C[C@@]12CCC3C(CC[C@@H]4CC(O)CC[C@@]34C)C1CCC2O (some centres undefined) | inactive | – |
| COC1CC(OC2CC[C@@]3(C=O)C4CC[C@]5(C)C(C6=CC(=O)OC6)CC[C@@]5(O)C4CC[C@]3(O)C2)OC(C)C1O (some centres undefined) | inactive | – |
| Cc1ccc(S(=O)(=O)O[C@H]2CN3CCC2CC3)cc1 | – | 7.71% [at 11.4 µM] (inactive) |
| CC(=O)c1c(O)c(C)c(O)c(Cc2c(O)c3c(c(C(=O)/C=C\c4ccccc4)c2O)OC(C)(C)C=C3)c1O | 31.6 µM (active) | – |
| O=C(NCC(c1cccnc1)N1CCN(c2ccccc2)CC1)Oc1ccccc1 (centres undefined) | inactive | – |
| CCN1C[C@@]2(COC)CC[C@H](OC)[C@]34[C@@H]1[C@]1(OCO[C@@]15C[C@@H](OC)C1C[C@H]3[C@H]5[C@@H]1OC)[C@H](O)[C@@H]24 | inactive | – |
| CC[C@@](O)(C(=O)O)c1cc2n(c(=O)c1CO)Cc1cc3ccccc3nc1-2 | 3.16 µM (active) | – |
| CCCCC#N | inactive | – |
| N#Cc1c(Cl)c(Cl)c(Cl)c(C#N)c1Cl | inactive | – |
| CC(C)(Cc1c[nH]c2ccc(Cl)cc12)NCCOc1ccccc1OCC1CC1 | inactive | – |
| c1ccc(CN2CC[C@@]3(CCCNC3)C2)cc1 | inactive | – |
| Cc1cccc(-n2c(C)nc3cc(C(=O)N4CCC5(CC4)OCCO5)ccc32)c1 | inactive | – |
